Among the data in the supplement of paper PMC6555819 are PBM binding z-score values, retold here.

The assay concerns VDR:RXRa (NR concentration 270 nM, RXRa partner concentration 90 nM). Description: PBM binding z-score (relative to random genomic background probes); higher = stronger binding; sequences stand for … in GC…GCGATTGACAGCGTAGAATGAAGG
How it is done: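 Protein-binding microarray (Agilent 4x180K custom design, double-stranded 60-nt probes: 5' GC cap, 34-nt variable region, 24-nt constant primer region; full probe sequence given). Purified or IVT nuclear receptor:RXRα heterodimers (3:1 NR:RXRα, mostly 270:90 nM) or homodimers were incubated for 1 h in PBS with 2% milk and no ligand, then detected with Alexa488 antibodies. Fluorescence from o1-orientation probes (~5 replicates averaged) was converted to z-scores against 500 random hg19 background probes. Variable regions are seed direct-repeat (DR0–DR5) sites, all their single-nucleotide variants and half-site ablations.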
Regarding GCGACTGGGGCATCAGCAGGTTTCCATAACTTAA, the PBM binding z-score was -0.402.
For the sequence ATCTCTAGGTAAGACTCAGTTCACTGAAGAACGC, the PBM binding z-score worked out at 1.74.
GCGGCTAGGTCAACTGATGGTCAGCTAAAGCTCG came in with a PBM binding z-score of 1.28.
As for GCTGCTAGATCAGGTTGGTCAGCTAACGGGTACG, the figure is -0.639; as for ACTATGAGTTGACTTAGGGCAACCGATACGACGC, 1.16.
Sequence TCTTGTAGATCCATAGAGGTTAAGAAAGTGCGCT had a PBM binding z-score of 1.69.
As for TCTGCTAGGTCAACGATGGTCGGCTAATCTGCTA, the figure is 1.42.
Sequence CCTACTGGGTCAAGGTCATTGATCAGTCAAAGCA registered a PBM binding z-score of 4.84.
CCTTACGGGTCACGAGGATATAGCACGACGAGCG: the PBM binding z-score was 3.9.
To ATACCAAGCTGATCGTGAGGTCGTTGATACTAAC belongs 1.38; to AGAATGAGGTTAAGATAAGGGAAACAGAATACAT, 1.62.
TGTAGTTGGTCAAAGGTCACACACTCGAAATGCG: the PBM binding z-score is 5.19.
TCTGCTAGGTCAGTGGGTCAGCTAACGAGCTGCC returned a PBM binding z-score of 1.5.
To GCTCGGAGGACAAGGGCAGAGCTTTGTCCGTAGA belongs -0.692; to CGTCCAAGGTCAGAGAGGTCCGTGAATGCCGAGT, 4.73; to TCATATAGGTAAAAGGTGAAAGTAGGTGTGGTAA, 1.93.
For the sequence CAGCCTAGGTCAGGGCCTGTATAGGAGGAACGTT, the PBM binding z-score is -0.0829.
For the sequence GCGCGGAGGACAAGGTCAGAGCTTTGTCCGTAGA, the PBM binding z-score is 1.4.
As to ACTATTACTTGAGACGAGGGCAACCGATAGGTTG, the PBM binding z-score came to 0.736.
With GCGACTGGGGCATCAGCAGATTACCATAACTTAA, the PBM binding z-score is -0.562.
TTACCAAGGTGAAAGGTCGTTGGTGCACGCCTTG: the PBM binding z-score is 3.5.
To GCGACTAGGGCATCAGCAGGTTACCATAACTTAA belongs -0.295; to TCTTGTACATCAACAGGAGGTTAAGAAAGATCGA, 0.977; to TCTTGTAGATCAATAGAGGTTAAGAAAGTGCGCT, 1.8.
On to ACTAGCAGGACAAGTTTGGGTCACTCAAACAAAG, for which the PBM binding z-score is 0.698.
As for GCAAATAGGTAATACAAGGTGAAAGTCCGATTGT, the figure is 0.551.
As for CATTACGGGTCACGAGGTTATAGCACGACGAGCG, the figure is 5.57; as for CCTCGGCGGACAACAGGAGGTCAGAGCTGCCAGA, 0.818; as for CCTTACGGGTCAGTCCAGGTTATAGCATCGGAGT, 2.9.
To TCTCGGAGGACACGAAGGTCAGATCTTTCCAGAG belongs 2.61.
TTGCCTAGGTCATGGGCCAGTATACCACGCGAAC yielded a PBM binding z-score of 2.21.
For CCTACTGGGCCAAGGTCATTGTTCAGTCAAAGCA, the PBM binding z-score turned out to be 3.15.
To GCTAGTTAGTCAGTAAAAGGTCACACACCGGTCG belongs 3.78; to ATCTCAAGGTAAAGTTCAGTGAAAGATCGATAGA, 1.8; to CAGCCTAGGTCAGCGCCAGTATAGGAGGAACGTT, 0.303.
As for GATACAGGGTCAGCTAGTGGCCAGAGTATGGAAA, the figure is 2.34.
To GTGCCAAGGTGAATAGGTCGTTGATGAGTAGGCG belongs 0.576; to GCTGCTAGGTCAGGTTGGTCAGCTTACGGGTACG, 0.539; to ACTCTGAGGACAAAGGTCAGAGCTACGCCAGTGA, 3.49.
ACCGAAAGGTCGAGGTGAGTATAGAGAAAGGGAA returned a PBM binding z-score of 2.82.
